Reference: PubChem BioAssay AID1159580 (chemical genetic matrix, 2015)
“And” between values parts separate entries of the source, which are not always exact repeats. Equal values may be shown once. Among all 5,500 compounds or so, about 2,000 (36%) were called active. Another 18% or so got no clear call; they are omitted. Rule as the data show it: active = normalized growth mostly below about 0.91 (no sharp cut-off); inconclusive = no clear call, values can overlap the other calls; inactive = mostly above about 0.92. This is one part of the list.

Experiment: chemical genetic growth profiling, strain panel (AID 1159580);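 also: tested at 20 µM; growth read once vehicle control cultures reached saturation at 30 °C; 1 = growth at the plate median or of vehicle wells; lower values mean less growth of the strain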
Conditions: S. cerevisiae deletion strains, growth OD

Measured: normalized growth

CC(=O)Oc1ccccc1C(=O)Oc1ccccc1C(=O)O
inactive: locus YAL013W, strain DEP1, active compounds read low 0.989 | locus YAL021C, strain ccr4, active compounds read low 1.01 | locus YAL026C, strain drs2, active compounds read low 1.01 | locus YAL030W, strain snc1, active compounds read low 1 | locus YBL061C, strain skt5, active compounds read low 1 | locus YBR009C, strain hhf1, active compounds read low 1.01 | locus YBR021W, strain FUR4, active compounds read low 0.981 | locus YBR023C, strain chs3, active compounds read low 0.998 | locus YBR171W, strain sec66, active compounds read low 1 | locus YBR229C, strain ROT2, active compounds read low 0.992 | locus YBR231C, strain swc5, active compounds read low 0.995 | locus YBR279W, strain paf1, active compounds read low 1 | locus YCL011C, strain gbp2, active compounds read low 1.02 | locus YCL016C, strain dcc1, active compounds read low 1 | locus YCL029C, strain bik1, active compounds read low 0.98 | locus YCL069W, strain vba3, active compounds read low 1 | locus YCR088W, strain abp1, active compounds read low 1 | locus YDL005C, strain med2, active compounds read low 0.995 | locus YDL035C, strain GPR1, active compounds read low 1 | locus YDL040C, strain nat1, active compounds read low 1 | locus YDL074C, strain BRE1, active compounds read low 1.01 | locus YDL101C, strain DUN1, active compounds read low 0.997 | locus YDL134C, strain PPH21, active compounds read low 1.02 | locus YDL185W, strain tfp1, active compounds read low 0.987 | locus YDL192W, strain arf1, active compounds read low 0.993 | locus YDR001C, strain nth1, active compounds read low 1.01 | locus YDR069C, strain doa4, active compounds read low 0.996 | locus YDR101C, strain arx1, active compounds read low 0.994 | locus YDR137W, strain rgp1, active compounds read low 1 | locus YDR150W, strain NUM1, active compounds read low 0.996 | locus YDR159W, strain sac3, active compounds read low 0.962 | locus YDR162C, strain NBP2, active compounds read low 1.02 | locus YDR195W, strain ref2 0.962 | locus YDR297W, strain sur2, active compounds read low 1.01 | locus YDR318W, strain mcm21, active compounds read low 0.986 | locus YDR334W, strain swr1, active compounds read low 1 | locus YDR335W, strain msn5, active compounds read low 1 | locus YDR388W, active compounds read low 0.986 | locus YDR392W, strain spt3, active compounds read low 0.954 | locus YDR502C, strain sam2, active compounds read low 0.985 | locus YEL003W, strain gim4, active compounds read low 1.01 | locus YEL037C, strain rad23, active compounds read low 1 | locus YEL061C, strain CIN8 (second series), active compounds read low 1.01 | locus YEL061C, strain CIN8, active compounds read low 0.999 | locus YER015W, strain faa2, active compounds read low 0.997 | locus YER016W, strain bim1, active compounds read low 1 | locus YER110C, active compounds read low 0.98 | locus YER111C, strain swi4, active compounds read low 0.994 | locus YER155C, strain BEM2 (second series), active compounds read low 1.02 | locus YER155C, strain BEM2, active compounds read low 0.986 | locus YER167W, strain BCK2, active compounds read low 0.991 | locus YFR010W, strain ubp6, active compounds read low 1.02 | locus YGL078C, strain dbp3, active compounds read low 0.977 | locus YGL086W, strain mad1, active compounds read low 0.984 | locus YGL167C, strain pmr1, active compounds read low 0.996 | locus YGL173C, strain kem1, active compounds read low 1.02 | locus YGL227W, strain vid30, active compounds read low 0.998 | locus YGL240W, strain doc1, active compounds read low 0.978 | locus YGL248W, strain PDE1, active compounds read low 0.992 | locus YGL253W, strain hxk2, active compounds read low 0.996 | locus YGR078C, strain PAC10, active compounds read low 1.01 | locus YGR135W, strain pre9, active compounds read low 0.999 | locus YGR229C, strain SMI1, active compounds read low 1.01 | locus YGR252W, strain gcn5, active compounds read low 0.966 | locus YHR013C, strain ard1, active compounds read low 1.01 | locus YHR027C, strain rpn1, active compounds read low 0.985 | locus YHR030C, strain SLT2, active compounds read low 0.991 and 0.986 | locus YHR079C, strain IRE1 (second series), active compounds read low 0.983 | locus YHR079C, strain IRE1, active compounds read low 0.995 | locus YHR094C, strain hxt1, active compounds read low 0.98 | locus YHR129C, strain ARP1, active compounds read low 1 | locus YHR142W, strain chs7, active compounds read low 1.01 | locus YHR200W, strain rpn10, active compounds read low 0.97 | locus YIL066C, strain RNR3, active compounds read low 0.982 | locus YIL073C, strain SPO22, active compounds read low 0.975 | locus YIL125W, strain kgd1, active compounds read low 0.977 | locus YIR030C, strain dcg1, active compounds read low 0.983 | locus YJL092W, strain hpr5, active compounds read low 1.01 | locus YJL095W, strain BCK1 (second series), active compounds read low 0.997 | locus YJL095W, strain BCK1, active compounds read low 1.01 and 1 | locus YJL115W, strain asf1, active compounds read low 1.01 | locus YJL129C, strain trk1, active compounds read low 1.01 | locus YJL134W, strain LCB3, active compounds read low 0.992 | locus YJL154C, strain vps35, active compounds read low 1 | locus YJL164C, strain tpk1, active compounds read low 0.996 | locus YJL166W, strain qcr8, active compounds read low 1.01 | locus YJL168C, strain set2, active compounds read low 0.981 | locus YJL187C, strain SWE1 (second series), active compounds read low 0.993 | locus YJL187C, strain SWE1, active compounds read low 1.01 | locus YJR043C, strain POL32, active compounds read low 0.995 | locus YJR066W, strain TOR1, active compounds read low 0.905
